Most compounds without a hit are left out; they make up all but 10% or so of the library.
G9a inh: G9a (human) methyltransferase inhibition; Potency, µM (highest dose often 102 µM), without a hit: at the highest dose activity, negative = inhibition, usual class: inhibitors; 350,000 tested, 8.8% active; Q96KQ7; AID 504332; G9a H3K9 monomethylation, AlphaScreen, 2 h; note: % is set by controls: 0 for no effect and ±100 for the full control effect; nearly all actives have a fitted effect of over 75% in size
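Compounds were preincubated with 20 nM G9a for 15 min, after which biotinylated H3K9 peptide (500 nM) and SAM (20 uM) started a 2 h room-temperature reaction. Monomethylated product was quantified by antibody-based AlphaScreen chemiluminescence.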
L3MBTL1 block: inhibitors of human L3MBTL1; Potency, µM (doses to about 57.1 µM), for inactives: at the top dose activity, negative = inhibition, actives largely listed as inhibitors; AlphaScreen L3MBTL1–H3K9me1 peptide binding; 230,000 tested, 0.66% active; Q9Y468; note: % is set by controls: 0 for no effect and ±100 for the full control effect; nearly all actives have a fitted effect of over 60% in size
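L3MBTL1 50 nM + b-AHA-H3(1-15)K9me1 75 nM, 30 min RT; compound added, 30 min RT; streptavidin donor/Ni-chelate acceptor beads 10 ug/mL each final, 30 min RT dark; AlphaScreen read.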
JMJD2A Tudor inh: inhibitors of human JMJD2A Tudor domain. AlphaScreen JMJD2A-Tudor / H3K4me3 peptide binding. O75164. Potency, µM (doses to about 114 µM), for inactives: at the highest dose activity change, negative = inhibition, usual class: inhibitors. 390,000 tested, 4.4% active; note: % is set by controls: 0 for no effect and ±100 for the full control effect; nearly all actives have a fitted effect of over 50% in size
BAZ2B block: inhibitors of human BAZ2B bromodomain. 360,000 tested, 4.4% active. Q9UIF8. Potency, µM (highest dose often 114 µM), for the others: at the top dose activity change, negative = inhibition, actives largely listed as inhibitors. AID 504333. AlphaScreen BAZ2B-H3K14Ac peptide displacement; note: % is set by controls: 0 for no effect and ±100 for the full control effect; nearly all actives have a fitted effect of over 60% in size
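Multi-concentration screen (max 110 uM) measuring displacement of acetylated histone H3 peptide from BAZ2B by AlphaScreen, using 50 nM protein, 50 nM peptide and 10 ug/mL streptavidin donor plus Ni-chelate acceptor beads.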
GLS inhibitor: glutaminase GLS (human) inhibition | O94925 | GLS enzymatic activity, qHTS titration | Potency, µM (series often up to 45.5 µM), for the others: at the highest dose activity change, negative = inhibition, actives largely listed as inhibitors | 410,000 tested, 0.21% active | AID 624170; note: % is set by controls: 0 for no effect and ±100 for the full control effect
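Glutamate formation by hKGA was monitored fluorometrically using coupled glutamate oxidase, HRP and Amplex Red. Substrate was added as 1 mM L-glutamine solution; incubation was 30 min at RT after an initial read.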
HP1b binding inh: inhibitors of HP1-beta chromodomain binding to methylated histone tails | Potency, µM (series often up to 114 µM), for inactives: top-dose activity change, negative = inhibition, most hits filed as inhibitors | P83916 | 390,000 tested, 0.56% active | AlphaScreen HP1-beta / biotin-H3K9me3 peptide binding; note: nearly all actives have a fitted effect of over 70% in size
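HP1-beta protein (50 nM final) preincubated 30 min at room temperature with biotinylated H3(1-18)K9me3 peptide (50 nM) in PBS pH 7.4, 0.01% Tween-20, then compound added for 30 min. AlphaScreen streptavidin donor/nickel chelate acceptor beads (10 ug/mL final), 30 min dark, luminescence read.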
An asterisk follows results filed as active; [ ] = dose if it differs, or a comment. Calls come from the whole dose curve; as a rule, active = well fitted curve in the direction sought with a large enough effect; inconclusive = small, poorly fitted or top-dose-only effect, or another doubt; inactive = no such curve, though single readings can be large; an effect the other way counts as inactive or inconclusive. Potency is the fitted concentration of half-maximal effect.

For COc1ccccc1C1C=C(c2ccccc2)Nc2nnnn21 (stereo unspecified) the results were G9a inh -26%[59 µM], L3MBTL1 block 6%, JMJD2A Tudor inh -13%, BAZ2B block 8%, GLS inhibitor -7% and HP1b binding inh 34%.
O=C(O)c1cccc(-n2c(/C=C/c3ccc([N+](=O)[O-])cc3)nc3ccccc3c2=O)c1 was read as G9a inh 71µM*, L3MBTL1 block -2%, JMJD2A Tudor inh -25%, BAZ2B block -30%, GLS inhibitor 2% and HP1b binding inh 7%.
Screening S=C(NCC1CCCO1)Nc1ccc(Nc2ccccc2)cc1 (stereo unspecified) returned G9a inh inconclusive, L3MBTL1 block -12%, JMJD2A Tudor inh inconclusive, BAZ2B block inconclusive, GLS inhibitor -3% and HP1b binding inh inconclusive.
`O=C(Cn1nnc(-c2ccccc2F)n1)Nc1cccc2ncccc12` gave G9a inh -23%, L3MBTL1 block -5%, JMJD2A Tudor inh -4%, BAZ2B block -4%, GLS inhibitor 2% and HP1b binding inh 31%.
Screening COc1ccc(C2NC(=S)NC(C)=C2C(=O)N2CCOCC2)cc1 (stereo unspecified) returned G9a inh 40µM*, JMJD2A Tudor inh 2%, BAZ2B block 5%, GLS inhibitor -9% and HP1b binding inh 41%.
COc1ccc(Nc2c(-c3ccco3)nc3ccc(C)cn23)cc1 was read as G9a inh -13%[59 µM], JMJD2A Tudor inh 0%, BAZ2B block -34%, GLS inhibitor 0% and HP1b binding inh 28%.
Screening CC(C)(/C=N/O)/[N+]([O-])=C/C=[N+](\[O-])C(C)(C)/C=N/O returned G9a inh 0%, L3MBTL1 block 4%, JMJD2A Tudor inh 0%, BAZ2B block inconclusive, GLS inhibitor 10% and HP1b binding inh 31%.
O=C(Nc1ccc(N2CCCCC2)cc1)c1ccc2c(c1)OCCO2 was read as G9a inh 3.5µM*, JMJD2A Tudor inh inconclusive, BAZ2B block -10%, GLS inhibitor 0% and HP1b binding inh 5%.
CO[C@H](C(=O)[C@@H](O)[C@@H](C)O)C1Cc2cc3cc(O[C@H]4C[C@@H](O[C@H]5C[C@@H](O)[C@H](O)[C@@H](C)O5)[C@@H](O)[C@@H](C)O4)c(C)c(O)c3c(O)c2C(=O)[C@H]1O[C@H]1C[C@@H](O[C@H]2C[C@@H](O[C@H]3C[C@](C)(O)[C@H](O)[C@@H](C)O3)[C@H](O)[C@@H](C)O2)[C@H](O)[C@@H](C)O1 (stereo partly specified) was read as G9a inh -11%[12.7 µM] and GLS inhibitor -27%.
For O=C(COC(=O)c1ccc(Cl)cc1O)NC(=O)C1CCCCC1 the results were G9a inh 50µM*, L3MBTL1 block 2%, JMJD2A Tudor inh 6%, BAZ2B block -15%, GLS inhibitor 1% and HP1b binding inh 21%.
Screening N#Cc1c(Sc2ncc(C(F)(F)F)cc2Cl)nsc1C/C=N\OCc1ccccc1Br returned G9a inh 20µM*, JMJD2A Tudor inh inconclusive, BAZ2B block 45µM*, GLS inhibitor 4% and HP1b binding inh -22%.
O=C(Nc1ccc(Nc2ccccc2)cc1)c1ccc(Cl)c([N+](=O)[O-])c1 was read as L3MBTL1 block -25%, JMJD2A Tudor inh 50µM*, BAZ2B block 40µM*, GLS inhibitor 1% and HP1b binding inh inconclusive.
Screening Cc1ccc(CSc2ccc(-c3ccc4c(c3)OCO4)nn2)cc1 returned G9a inh 50µM*, L3MBTL1 block -10%, JMJD2A Tudor inh 8%, BAZ2B block -2%, GLS inhibitor -1% and HP1b binding inh 19%.
For CCCCC12CN3CC(C)(CN(C1)C3c1c(C)[nH]c(=O)[nH]c1=O)C2=O (stereo unspecified) the results were G9a inh inconclusive, JMJD2A Tudor inh -16%, BAZ2B block -12%, GLS inhibitor 15% and HP1b binding inh 20%.
Screening O=C(Nc1ccccc1N1CCN(C(=O)c2ccc(Cl)cc2)CC1)c1cccc(F)c1 returned G9a inh 19%, JMJD2A Tudor inh -11%, BAZ2B block -10%, GLS inhibitor 5% and HP1b binding inh 28%.
COc1ccc(NC(=O)C2CCCN2S(=O)(=O)c2ccc(Cl)cc2)cc1 (stereo unspecified) was read as G9a inh -38%, JMJD2A Tudor inh 9%, BAZ2B block 4%, GLS inhibitor 3% and HP1b binding inh 35%.
For Cn1c(SCc2ccc(F)cc2)nc2ccc(C(=O)NCc3ccc(F)cc3)cc21 the results were G9a inh 6%[59 µM], JMJD2A Tudor inh -20%, BAZ2B block 2%, GLS inhibitor -2% and HP1b binding inh 23%.
`O=S(=O)(Nc1ccc(N2CCOCC2)cc1)c1cccs1` gave G9a inh -40%[12.7 µM], L3MBTL1 block -10%, JMJD2A Tudor inh -14%, BAZ2B block -6%, GLS inhibitor 52% and HP1b binding inh 26%.
CCOC(=O)/C=C1\SCC(=O)N1CC(=O)NC(C)C was read as G9a inh 3.5µM*, JMJD2A Tudor inh -6%, BAZ2B block 7%, GLS inhibitor 1% and HP1b binding inh 9%.
`Cc1ccc2c(c1)c(N=NC(N)=S)c(O)n2Cc1ccccc1` gave G9a inh 43%[59 µM], L3MBTL1 block -8%, JMJD2A Tudor inh -19%, BAZ2B block 1%, GLS inhibitor 1% and HP1b binding inh 6%.
`COc1ccc(CCNC(=O)c2ccc(Cn3c(SCc4ccccc4)nc4cccnc43)cc2)cc1` gave G9a inh -30%[59 µM], JMJD2A Tudor inh -16%, BAZ2B block 3%, GLS inhibitor -5% and HP1b binding inh 27%.
Screening CCOc1ccc(NC(=O)CN2CCN(CC(=O)Nc3ccc(C(=O)OC)cc3)CC2)cc1 returned G9a inh 32µM*, L3MBTL1 block 3%, JMJD2A Tudor inh 0%, BAZ2B block 9%, GLS inhibitor 16% and HP1b binding inh 26%.
`COc1ccccc1Nc1c2c(nc3ccc(NC(=O)/C=C/c4cccc(OC)c4OC)cc13)CCCC2` gave G9a inh 11µM*, JMJD2A Tudor inh inconclusive, BAZ2B block inconclusive, GLS inhibitor 7% and HP1b binding inh -6%.
For CCCCN(C)C(=O)c1ccc2c(c1)N(Cc1cccc(F)c1)C(=O)c1ccccc1S2 the results were G9a inh -8%[59 µM], JMJD2A Tudor inh -23%, BAZ2B block -2%, GLS inhibitor 12% and HP1b binding inh 5%.
For CCOc1ccc(C2C(C#N)=C(N)SC(N)=C2C#N)cc1OC the results were G9a inh 8.9µM*, L3MBTL1 block 0% and BAZ2B block inconclusive.
C(=N\Nc1nc(-c2ccccc2)cs1)/c1ccco1 was read as G9a inh 13µM*, L3MBTL1 block inconclusive, JMJD2A Tudor inh inconclusive, BAZ2B block 40µM*, GLS inhibitor 25% and HP1b binding inh inconclusive.
CCN(Cc1ccccc1)C(=O)C1CCN(Cc2ccc(SC)cc2)CC1 was read as G9a inh 0%, L3MBTL1 block -7%, JMJD2A Tudor inh 20µM*, BAZ2B block -22%, GLS inhibitor 5% and HP1b binding inh inconclusive.

Screens deposited in PubChem by National Center for Advancing Translational Sciences (NCATS).
